Data published in PubChem BioAssay AID720706 (Broad Institute, 2013).
Screen size: about 350,000 compounds; about 5,500 (1.6%) were called active.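 Rule for the calls: active = significant combined selectivity score with lowered wild-type GFP, culture density cut under 30%, mutant RFP and density less affected; inactive = any of these conditions unmet.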 The entries come from a sample that favours actives as a whole.

Assay: GFP drop in mixed WT/humanized-ribosome E. coli culture – GFP/RFP fluorescence, OD600, single point, bacterial rRNA inhibitor project, primary screen (AID 720706)
Settings: E. coli WT GFP vs humanized-ribosome RFP mutants, 24 h; GFP signal change (wild-type ribosome): stronger effect = lower value, DMSO median 0, no signal -100; OD600 change: measured here: OD600 growth, DMSO median 0, no signal -100; RFP signal change: measured here: RFP humanized mutant strains, DMSO median 0, no signal -100, concentration not given here

| SMILES | GFP signal change (wild-type ribosome) | OD600 change [%] | RFP signal change [%] |
| --- | --- | --- | --- |
| O=C(Nc1cccc(Cl)c1)N1C[C@@H]2[C@H](c3ccccc31)[C@H](CO)N2Cc1ccncc1 | -19.3% (active) | -14 | 2.23 |
| O=C(O)Cc1ccc(NC(=O)Nc2cccc3ccccc23)cc1 | -0.412% (inactive) | 0.56 | -3.8 |
| CN1C(=O)c2cc(NC(=O)C3CCC3)ccc2OC[C@@H]2O[C@@H](CC(=O)NCCc3ccncc3)CC[C@H]21 | 5.03% (inactive) | 10.1 | -1.17 |
| Cc1cccc(NC(=O)c2nc(S(=O)(=O)Cc3ccccc3)ncc2Cl)c1 | -14.7% (active) | 11 | -6.12 |
| CCN(CC)CCNC(=O)c1ccc(NC(=O)c2c(F)cccc2Cl)cc1 | 7.17% (inactive) | -3.78 | -0.531 |
| C[C@@H]1CN([C@H](C)CO)C(=O)c2cccc(NC(=O)C3CC3)c2O[C@@H]1CN(C)C(=O)Nc1ccccc1 | 4.57% (inactive) | 10.7 | -0.0555 |
| Nc1nonc1-n1nnc(C(=O)N/N=C/c2ccc(Cl)cc2)c1-c1ccc2c(c1)OCO2 | 0.08% (inactive) | 0.681 | -3.98 |
| COc1ccc(-n2c(SCC(=O)NCc3ccco3)nnc2-c2c[nH]c3ccccc23)cc1 | -0.435% (inactive) | -16.1 | 3.4 |
| C[C@H]1CN([C@@H](C)CO)C(=O)c2cc(C3=CCCC3)cnc2O[C@H]1CN(C)C(=O)Nc1ccc(F)cc1 | -0.884% (inactive) | 7.11 | -0.613 |
| Cc1ccc(S(=O)(=O)NC(C)C(=O)NCc2ccc(Cl)cc2)cc1 (stereo not given) | -22.7% (active) | -10.8 | -4.03 |
| CN(C)CCOCCOc1ccc(Cl)c2ccccc12 | -18.5% (active) | -8.69 | 3.22 |
| Cc1ccc(C(=O)OCC(=O)NCc2cc(C)c(O)c(C)c2)cc1S(=O)(=O)N1CCCCC1 | -24.5% (active) | -17 | -2.51 |
| C=CCn1c(CCc2ccc(OC(C)C)cc2)n[nH]c1=S | -0.285% (inactive) | -0.525 | 1.11 |
| COc1ccc(C)cc1N(CC(=O)NC(C)c1ccccc1)S(C)(=O)=O (stereo not given) | 7.63% (inactive) | 6.56 | 4.34 |
| COc1ccc(NC(=O)N2CCC(Cc3ccccc3)CC2)cc1 | -3.82% (inactive) | -5.59 | -1.73 |
| COc1ccc(Cl)cc1NC(=O)NC(C)C(C)(C)C (stereo not given) | -0.51% (inactive) | 1.25 | 0.006 |
| C[C@@H]1CN([C@@H](C)CO)S(=O)(=O)c2ccc(-c3ccncc3)cc2O[C@@H]1CN(C)C(=O)C1CCC1 | -1.91% (inactive) | 0.625 | -1.44 |
| CS(=O)(=O)N1CCCCN2[C@@H](CO)[C@@H](c3ccc(Br)cc3)[C@@H]2C1 | 5.32% (inactive) | 1.18 | 3.67 |
| CCCNC(=O)N1CC(=O)N2[C@H](C1)[C@@H](c1ccc(C#Cc3ccccc3)cc1)[C@@H]2CO | -41.7% (inactive) | -70.4 | -0.11 |
| CC(C)NC(=O)Nc1ccc2c(c1)C(=O)N([C@H](C)CO)C[C@@H](C)[C@H](CN(C)S(C)(=O)=O)O2 | 0.569% (inactive) | 1.03 | -2.66 |
| COc1ccccc1OCCCC(=O)Nc1ccc2c(c1)OCCO2 | -2.92% (inactive) | -5.58 | -2.87 |
| Cc1cccc(CS(=O)(=O)c2ncc(Cl)c(C(=O)Nc3ccc(F)cc3)n2)c1 | 6.16% (inactive) | 2.7 | -4.49 |
| COc1ccc(-c2cc(=O)oc3cc(OC(C)C(=O)Nc4ccc(CN5CCOCC5)cc4)ccc23)cc1 (stereo not given) | -20% (active) | -14.2 | 3.54 |
| Cc1cccc(-c2ccc([C@H]3[C@H](CO)N4CCCCN(S(=O)(=O)c5cn(C)cn5)C[C@@H]34)cc2)c1 | 2.02% (inactive) | 3.81 | 1.54 |
| COc1ccc(CNC(=O)CN(Cc2ccccc2Cl)C(=O)c2csnn2)cc1 | 6.12% (inactive) | 13.2 | 1.92 |
| C[C@@H]1CN([C@@H](C)CO)C(=O)c2cc(NC(=O)CCCN(C)C)ccc2O[C@@H](C)CCCCO[C@H]1CN(C)C(=O)Nc1cccc2ccccc12 | -3.48% (inactive) | -7.41 | 4.52 |
| O=C(C(=O)N1CCC(CNS(=O)(=O)Cc2ccccc2)CC1)c1cc2ccccc2o1 | -14% (active) | -14.9 | 2.73 |
| C[C@@H]1CCCCO[C@@H](CN(C)C(=O)Nc2ccc(F)cc2)[C@H](C)CN([C@@H](C)CO)C(=O)c2cc(NS(C)(=O)=O)ccc2O1 | -0.965% (inactive) | -0.127 | 0.106 |
| C[C@H](CO)N1C[C@H](C)[C@H](CN(C)CC2CC2)OCCCC[C@H](C)Oc2ccc(NS(=O)(=O)c3cccs3)cc2C1=O | -0.767% (inactive) | -2.73 | -0.839 |
| O=C(O)c1ccc(NS(=O)(=O)c2cccc3nsnc23)cc1 | 12.3% (inactive) | 9.27 | 0.548 |
